This is part of a sample that, as a whole, favours compounds with a hit. Of some 83,000 tested, about 20% had one in any assay.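 Values shown are percent growth following 48 h exposure of cells in 96-well plates to a single concentration of compound; below 10 was considered active.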 A number with no mark means an inactive call. Activity calls are given as the source filed them.
Tested on: MDA-MB-468 breast
Experiment: NCI-60 one-dose screen, 48 h (100 = growth as untreated, 0 = no growth, -100 = all killed)
Details: 10 µM unless noted

SMILES	growth
O=S(=O)(Oc1ccc(-c2nnc(Nc3ccccc3)s2)cc1)C(F)(F)C(F)(F)C(F)(F)C(F)(F)C(F)(F)C(F)(F)F	99.8%
NCCCNc1nc2ccccc2c2c(=O)c3cccc(Cl)c3sc12	-80.2% (active)
O=C(Nc1ccc(Br)cc1)Nc1cccc(Br)c1	27.2%
N#C/C(=C\c1ccc(-c2cccc(Cl)c2)o1)C(=O)Nc1ncc(Cc2ccc(Cl)cc2)s1	47%
Clc1ccc(Nc2nnc(-c3ccc4c(c3)OCO4)o2)cc1	106%
O=C1/C(=C/c2ccc(Br)cc2)C=C(c2ccccc2)N1CCc1ccccc1	45%
CCOC(=O)Nc1ccc2c(c1)C(=O)N(CCOC)c1ccccc1O2	20.2%
Cc1ccc[n+](CC(=O)c2cccc3ccccc23)c1	80.2%
CCCCCCCCCCCCCCCCOCCCOP(=O)(O)C1CCCN(O)C1=O (centres undefined)	-7.42% (active)
N#C/C(=C\c1ccc(-c2ccc(F)cc2)o1)c1nc(-c2ccco2)cs1	-47.2% (active)
NS(=O)(=O)c1ccc(C(=O)N/N=C(\CS(=O)(=O)c2ccccc2)c2cc3cc(Br)ccc3o2)cc1	78.9%
N#Cc1ccc(NC(=O)Nc2ccc(Oc3ccc(NC(=O)Nc4ccc(C#N)cc4)cc3)cc2)cc1	26%
Nc1nc(N)c2nc(CNc3ccc(C(=O)CC(CCC(=O)O)C(=O)O)cc3)cnc2n1 (centres undefined)	65.4%
COc1ccc2nc3cc(Cl)ccc3c(NCCNCC(C)O)c2c1 (centres undefined)	38.6%

From PubChem BioAssay (NCI)
